Screening results from PubChem.
BJeLR lethal: BJeLR cell viability loss; AID 1554; BJeLR (HRASV12) viability, CellTiter-Glo ATP luminescence, 48 h; inhibition, % (test concentration not listed); hit rate 0.17% among 300,000; in the data active means inhibition above about 50%
SSB-PriA inh: K. pneumoniae PriA-SSBct interaction inhibition; AlphaScreen SSBct-PriA binding, biotinylated peptide; hit rate 0.6% among 430,000; AID 1272365; inhibition, % at 33 µM; in the data active means inhibition mostly above about 37%, no sharp cut-off; inactive means mostly below about 20%;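 further: plate controls were negative control peptide for no effect and reference peptide for full effect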
3CLpro inhibitor: SARS-CoV 3CLpro protease inhibition. recombinant SARS-CoV 3CLpro, quenched FRET peptide cleavage. inhibition, % at 6 µM. P0C6X7. hit rate 0.14% among 290,000; in the data active means inhibition above about 12%
PrPC surface inh: reduces human prion protein on the cell surface; hit rate 0.43% among 370,000; cell surface PrPC, TR-FRET read-out; AID 720596; inhibition, % at 13.8 µM; P04156; in the data active means inhibition above about 24%; further: 0% = median of the test wells and 100% = reference compound wells
PrP 5UTR inh: inhibition of PrP 5' UTR reporter expression; cell-based PrP 5' UTR mRNA reporter, plate reader; inhibition, % (concentration not given with the values); hit rate 0.35% among 340,000; AID 488862; in the data active means inhibition above about 52%; further: 0 = median of the neutral control wells
* marks the source's active call; other numbers are inactive results; ! = a repeat was not active. A selection: hits, their analogues and other compounds. The true share with any hit is near 1.2%.

`COc1ccc(OC)c(NC(=O)C(=O)NC(c2ccccc2)c2ccccc2)c1` gave SSB-PriA inh -7.
`Brc1ccc2c(c1)OCCSCCOCCSCCO2` gave SSB-PriA inh 43*.
For Cc1onc(-c2ccccc2)c1C(=O)NC(=S)NNC(=O)c1ccccc1O the results were BJeLR lethal -18, SSB-PriA inh 64*, 3CLpro inhibitor -1, PrPC surface inh -4 and PrP 5UTR inh 8.
Screening NS(=O)(=O)c1ccc2c(c1)C(=O)c1ccccc1C2=O returned SSB-PriA inh 11.
`COC(=O)c1ccccc1NC(=O)CSc1nc(C)cc(C)n1` gave BJeLR lethal 3, SSB-PriA inh -6, 3CLpro inhibitor -1, PrPC surface inh 2 and PrP 5UTR inh -5.
Screening CC[n+]1c(C=C2Sc3ccccc3N2C)ccc2cccc(C)c21 returned SSB-PriA inh 44.
`CC(=O)Nc1ccc(S(=O)(=O)NCc2ccc(C)cc2)cc1` gave BJeLR lethal 2, SSB-PriA inh -8, 3CLpro inhibitor 0, PrPC surface inh -2 and PrP 5UTR inh 2.
Screening CSc1ccc(NC(=O)c2sc(C)nc2C)nn1 returned SSB-PriA inh -1.
Screening COc1ccccc1NC(=O)c1sc(=S)n(-c2ccc(Cl)cc2)c1N returned SSB-PriA inh 36*.
Cc1ccc2c(c1)c1cccc3c1n2CCN3CCC(N)=O was read as BJeLR lethal -6, SSB-PriA inh 58*, 3CLpro inhibitor 7 and PrP 5UTR inh -99.
Screening COc1ccc(NC(=O)CCc2c(C)nn(-c3nc(C)cc(=O)[nH]3)c2C)cc1OC returned SSB-PriA inh -4.
Screening Cc1cc(NC(=O)c2c(F)cccc2F)n(-c2nc3c(cnn3-c3cccc(C)c3C)c(=O)[nH]2)n1 returned SSB-PriA inh 52*.
For C=CCC1=CC(=Cc2c(N)n3nc(CC(=O)N4CCCC4)sc3nc2=O)C=C(OC)C1=O the results were SSB-PriA inh -23.
`N#Cc1nc(COc2ccc(Cl)cc2)oc1N1CCCCC1` gave SSB-PriA inh 95*.
For Cc1nnc(NC(=O)c2ccc3c(c2)OCO3)s1 the results were BJeLR lethal -4, SSB-PriA inh 4, 3CLpro inhibitor 5, PrPC surface inh 6 and PrP 5UTR inh -49.
`N#Cc1ccc(NC(=O)CCc2nc3ccccc3s2)cc1` gave BJeLR lethal 2, SSB-PriA inh -3, 3CLpro inhibitor 1, PrPC surface inh 5 and PrP 5UTR inh -18.
For COc1cnc(-c2ccccn2)[nH]c1=O the results were BJeLR lethal 2, SSB-PriA inh 144*!, 3CLpro inhibitor 1, PrPC surface inh -3 and PrP 5UTR inh -6.
`CCOC(=O)c1[nH]cnc1C(=O)O` gave BJeLR lethal 3, SSB-PriA inh -2, 3CLpro inhibitor 1, PrPC surface inh -5 and PrP 5UTR inh -29.
`C/[N+]([O-])=C/c1ccnc2c1ccc1cccnc12` gave SSB-PriA inh 148*.
For O=C(c1cccn(Cc2cccc([N+](=O)[O-])c2)c1=O)N1CCCc2ccccc21 the results were SSB-PriA inh 10.
CC(=O)c1cccc(Oc2cc(NN3CCCCC3)c([N+](=O)[O-])cc2[N+](=O)[O-])c1 was read as BJeLR lethal 6, SSB-PriA inh 45*, 3CLpro inhibitor -2, PrPC surface inh -11 and PrP 5UTR inh -23.
For O=C(Nc1cccc(S(=O)(=O)Nc2ccc(Cl)cc2)c1)c1ccc(Cl)nc1 the results were BJeLR lethal 16, SSB-PriA inh -3, 3CLpro inhibitor 6, PrPC surface inh 29* and PrP 5UTR inh -10.
O=S(=O)(NCC(c1ccsc1)N1CCCCCC1)c1cc(F)ccc1F (stereo not given) was read as SSB-PriA inh -18.
Screening O=C(O)c1cc(O)c2c(c1)[C@@H]([C@H]1c3cc(C(=O)O)cc(O)c3C(=O)c3c(O[C@@H]4O[C@H](CO)[C@@H](O)[C@H](O)[C@H]4O)cccc31)c1cccc(OC3O[C@H](CO)[C@@H](O)[C@H](O)[C@H]3O)c1C2=O (stereo not given in full) returned BJeLR lethal -11, SSB-PriA inh 11, PrPC surface inh 62* and PrP 5UTR inh -24.
For CCCCCC(=O)c1ccc(O)c2ncccc12 the results were SSB-PriA inh 130*.
O=C(COC(=O)c1ccccc1Cl)NCc1cccs1 was read as PrPC surface inh 4.
CCn1ccnc1CN(C)C(=O)c1cc(COc2ccc(OC)c3ccccc23)on1 was read as BJeLR lethal 2, SSB-PriA inh 39*, 3CLpro inhibitor 0, PrPC surface inh -10 and PrP 5UTR inh -23.
`CCOc1ccc(-c2csc(SCc3ccc(C(=O)NCc4ccccn4)o3)n2)cc1` gave SSB-PriA inh 14*.
Screening O=C(Nc1ccc(-c2cn3ccsc3n2)cc1)Nc1ccc2c(c1)OCO2 returned SSB-PriA inh 0.
Screening COc1cccc(CNC(=O)c2sccc2S(=O)(=O)N(C)c2ccc(Cl)cc2)c1 returned SSB-PriA inh -4.
For Cc1cccc2sc(N(CCCN(C)C)C(=O)c3sc4ccccc4c3Cl)nc12 the results were SSB-PriA inh 40*!, 3CLpro inhibitor 3, PrPC surface inh 15 and PrP 5UTR inh -21.
COc1ccccc1C(C)Nc1ccc(S(=O)(=O)N2CCOCC2)cc1[N+](=O)[O-] (stereo not given) was read as SSB-PriA inh 70*.
For O=C(c1ccco1)N1CCc2ccc(NS(=O)(=O)c3cccs3)cc21 the results were SSB-PriA inh -8.
Screening C=CC(=O)Nc1cccc(Oc2ccnc(Nc3ccc(N4CCN(C)CC4)cc3)n2)c1 returned SSB-PriA inh 61*, PrPC surface inh -5 and PrP 5UTR inh 37.
`CCCC(=O)Nc1c(C(=O)OCC)[nH]c2ccccc12` gave BJeLR lethal -7, SSB-PriA inh 39*, 3CLpro inhibitor -3, PrPC surface inh -4 and PrP 5UTR inh -16.
`CCc1nnc(C2CCN(C(=O)NCc3ccccc3)CC2)s1` gave SSB-PriA inh -1.
Screening Cc1ccnc(Nc2ccc(NCCNC(=O)Nc3cccc(C(F)(F)F)c3)nn2)c1 returned SSB-PriA inh 32*.
For CC[C@]12c3[nH]c4cc(CCC(=O)N(C)C)ccc4c3CCN1C(=O)[C@@H](CC(=O)NCCc1ccccn1)C[C@@H]2C(=O)N1CCN(C(=O)c2ccco2)CC1 the results were SSB-PriA inh -4, PrPC surface inh -5 and PrP 5UTR inh -8.
Screening O=C(C1=C[C@@H](c2ccc(Br)cc2)C[C@@H](OCCCCO)O1)N1CCN(Cc2ccc3c(c2)OCO3)CC1 returned BJeLR lethal 6, SSB-PriA inh -7, 3CLpro inhibitor -2, PrPC surface inh -5 and PrP 5UTR inh -10.
`O=C(CSc1nccn1-c1ccccc1)NO` gave BJeLR lethal 12, SSB-PriA inh -9, 3CLpro inhibitor -1, PrPC surface inh -4 and PrP 5UTR inh -20.
